Tests used:
POU1 (OCT1 POU domain) = POU1 (OCT1 POU domain) (human, UniProt P14859 260-458); test: EMSA-SELEX-seq; no BOB1; 20 mM Tris-HCl pH 7.6, 140 mM NaCl, 10% glycerol, 0.5 mM EDTA, 0.05% Triton X-100, 0.1 mg/mL BSA, 0.1 mg/mL poly(dI-dC), 5 mM DTT, room temperature, 20 min; high values mean tight binding; settings: protein: recombinant; dsDNA, one strand shown
Method in brief: (§1)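 Binding preference means the percentage of sequenced 8-mers matching a motif pattern. Tagged POU-domain proteins (30 ng), expressed in E. coli BL21, purified under denaturing conditions and renatured, were mixed with 300 ng of a PCR-amplified double-stranded random 35-nt library, with or without 28 ng coactivator protein, for 20 min at RT in 20 μL Tris–HCl pH 7.6 binding buffer. Selection was repeated over four rounds of excising complex bands from native 6% PAGE, eluting and PCR amplification, followed by Illumina sequencing.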

POU2 (OCT2 POU domain) = target: T1, POU2 (OCT2 POU domain) (human, UniProt P09086 175-386); test: as above; settings: protein: recombinant; dsDNA, one strand shown
T1 sequence: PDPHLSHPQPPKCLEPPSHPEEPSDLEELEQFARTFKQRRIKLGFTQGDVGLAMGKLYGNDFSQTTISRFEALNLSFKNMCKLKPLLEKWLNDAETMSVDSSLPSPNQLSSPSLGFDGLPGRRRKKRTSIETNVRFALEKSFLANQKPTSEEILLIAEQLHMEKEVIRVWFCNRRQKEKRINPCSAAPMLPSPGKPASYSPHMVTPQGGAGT
Method in brief: as §1

[1] = target: POU1 (OCT1 POU domain);BOB1 (OBF1, OCA-B) (human;human, UniProt P14859;Q16633 260-458;1-256, |); test: EMSA-SELEX-seq; with BOB1 (ternary complex band); 20 mM Tris-HCl pH 7.6, 140 mM NaCl, 10% glycerol, 0.5 mM EDTA, 0.05% Triton X-100, 0.1 mg/mL BSA, 0.1 mg/mL poly(dI-dC), 5 mM DTT, room temperature, 20 min; high values mean tight binding; settings: protein: recombinant;recombinant; copies: 1;1; dsDNA, one strand shown
Method in brief: as §1

[2] = target: T2, POU2 (OCT2 POU domain);BOB1 (OBF1, OCA-B) (human;human, UniProt P09086;Q16633 175-386;1-256, |); test: as above; settings: protein: recombinant;recombinant; copies: 1;1; dsDNA, one strand shown
T2 sequence 1: T1 sequence
T2 sequence 2: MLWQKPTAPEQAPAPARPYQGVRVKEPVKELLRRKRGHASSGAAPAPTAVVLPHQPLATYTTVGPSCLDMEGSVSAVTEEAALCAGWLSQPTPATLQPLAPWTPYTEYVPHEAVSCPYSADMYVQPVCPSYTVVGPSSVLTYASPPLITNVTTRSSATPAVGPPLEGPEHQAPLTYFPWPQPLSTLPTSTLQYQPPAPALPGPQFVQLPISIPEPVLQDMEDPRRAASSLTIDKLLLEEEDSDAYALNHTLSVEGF
Method in brief: as §1

Sequence of POU1 (OCT1 POU domain) (P14859 260-458): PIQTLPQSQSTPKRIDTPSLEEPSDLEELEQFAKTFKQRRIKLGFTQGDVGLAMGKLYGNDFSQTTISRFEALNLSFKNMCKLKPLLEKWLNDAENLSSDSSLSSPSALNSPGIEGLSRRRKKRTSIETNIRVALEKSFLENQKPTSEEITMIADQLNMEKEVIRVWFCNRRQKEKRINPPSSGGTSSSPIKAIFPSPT

Row | Sequence | binding signal (POU1 (OCT1 POU domain)) | binding signal (POU2 (OCT2 POU domain)) | binding signal [1] | binding signal [2]
1 | ACCCGAAA | 0.0172 % of ANNNNAAN 8-mers | 0.019 % of ANNNNAAN 8-mers | 0.0168 % of ANNNNAAN 8-mers | 0.014 % of ANNNNAAN 8-mers
2 | ATGTAAAT | 3.45 % of ANNNNAAN 8-mers | 2.89 % of ANNNNAAN 8-mers | 2.3 % of ANNNNAAN 8-mers | 3.57 % of ANNNNAAN 8-mers
3 | ATGTAAAC | 0.249 % of ANNNNAAN 8-mers | 0.196 % of ANNNNAAN 8-mers | 0.293 % of ANNNNAAN 8-mers | 0.227 % of ANNNNAAN 8-mers
4 | ATGGAAAC | 0.0805 % of ANNNNAAN 8-mers | 0.0616 % of ANNNNAAN 8-mers | 0.11 % of ANNNNAAN 8-mers | 0.066 % of ANNNNAAN 8-mers
5 | AAGTCAAG | 0.0332 % of ANNNNAAN 8-mers | 0.0403 % of ANNNNAAN 8-mers | 0.0367 % of ANNNNAAN 8-mers | 0.033 % of ANNNNAAN 8-mers
6 | AACCGAAG | 0.0172 % of ANNNNAAN 8-mers | 0.0201 % of ANNNNAAN 8-mers | 0.0168 % of ANNNNAAN 8-mers | 0.014 % of ANNNNAAN 8-mers
7 | AAGCTAAT | 0.0969 % of ANNNNAAN 8-mers | 0.136 % of ANNNNAAN 8-mers | 0.0527 % of ANNNNAAN 8-mers | 0.0644 % of ANNNNAAN 8-mers
8 | AGAAGAAA | 0.0507 % of ANNNNAAN 8-mers | 0.0685 % of ANNNNAAN 8-mers | 0.055 % of ANNNNAAN 8-mers | 0.0471 % of ANNNNAAN 8-mers
9 | ACTTTAAA | 0.0713 % of ANNNNAAN 8-mers | 0.0817 % of ANNNNAAN 8-mers | 0.0652 % of ANNNNAAN 8-mers | 0.0495 % of ANNNNAAN 8-mers
10 | AGATAAAA | 0.0542 % of ANNNNAAN 8-mers | 0.057 % of ANNNNAAN 8-mers | 0.0597 % of ANNNNAAN 8-mers | 0.0462 % of ANNNNAAN 8-mers
11 | ATACCAAG | 0.0252 % of ANNNNAAN 8-mers | 0.0334 % of ANNNNAAN 8-mers | 0.0238 % of ANNNNAAN 8-mers | 0.0305 % of ANNNNAAN 8-mers
12 | ATTATAAC | 0.0713 % of ANNNNAAN 8-mers | 0.113 % of ANNNNAAN 8-mers | 0.0581 % of ANNNNAAN 8-mers | 0.057 % of ANNNNAAN 8-mers
13 | ATTCTAAC | 0.0503 % of ANNNNAAN 8-mers | 0.0495 % of ANNNNAAN 8-mers | 0.0328 % of ANNNNAAN 8-mers | 0.0322 % of ANNNNAAN 8-mers
14 | AGTTAAAG | 0.0545 % of ANNNNAAN 8-mers | 0.0564 % of ANNNNAAN 8-mers | 0.064 % of ANNNNAAN 8-mers | 0.0528 % of ANNNNAAN 8-mers
15 | ACGGCAAA | 0.0328 % of ANNNNAAN 8-mers | 0.0305 % of ANNNNAAN 8-mers | 0.0445 % of ANNNNAAN 8-mers | 0.0371 % of ANNNNAAN 8-mers
16 | ATATTAAT | 0.424 % of ANNNNAAN 8-mers | 0.558 % of ANNNNAAN 8-mers | 0.142 % of ANNNNAAN 8-mers | 0.177 % of ANNNNAAN 8-mers

Row | Sequence | binding signal (POU1 (OCT1 POU domain)) | binding signal (POU2 (OCT2 POU domain)) | binding signal [1] | binding signal [2]
17 | ATAAGAAC | 0.0362 % of ANNNNAAN 8-mers | 0.0518 % of ANNNNAAN 8-mers | 0.0332 % of ANNNNAAN 8-mers | 0.0438 % of ANNNNAAN 8-mers
18 | ATTTTAAT | 0.672 % of ANNNNAAN 8-mers | 0.679 % of ANNNNAAN 8-mers | 0.258 % of ANNNNAAN 8-mers | 0.221 % of ANNNNAAN 8-mers
19 | AAACTAAC | 0.0256 % of ANNNNAAN 8-mers | 0.0316 % of ANNNNAAN 8-mers | 0.03 % of ANNNNAAN 8-mers | 0.0289 % of ANNNNAAN 8-mers
20 | ATGAGAAA | 0.0755 % of ANNNNAAN 8-mers | 0.0765 % of ANNNNAAN 8-mers | 0.0738 % of ANNNNAAN 8-mers | 0.0792 % of ANNNNAAN 8-mers
21 | ACTATAAG | 0.029 % of ANNNNAAN 8-mers | 0.0339 % of ANNNNAAN 8-mers | 0.03 % of ANNNNAAN 8-mers | 0.0314 % of ANNNNAAN 8-mers
22 | AATAAAAA | 0.137 % of ANNNNAAN 8-mers | 0.132 % of ANNNNAAN 8-mers | 0.125 % of ANNNNAAN 8-mers | 0.0958 % of ANNNNAAN 8-mers
23 | ATCTCAAC | 0.0252 % of ANNNNAAN 8-mers | 0.027 % of ANNNNAAN 8-mers | 0.0254 % of ANNNNAAN 8-mers | 0.0264 % of ANNNNAAN 8-mers
24 | ATCTCAAT | 0.0561 % of ANNNNAAN 8-mers | 0.0846 % of ANNNNAAN 8-mers | 0.0558 % of ANNNNAAN 8-mers | 0.0768 % of ANNNNAAN 8-mers
25 | ATATAAAC | 0.0637 % of ANNNNAAN 8-mers | 0.0719 % of ANNNNAAN 8-mers | 0.055 % of ANNNNAAN 8-mers | 0.0652 % of ANNNNAAN 8-mers
26 | ACAGGAAA | 0.0526 % of ANNNNAAN 8-mers | 0.0506 % of ANNNNAAN 8-mers | 0.0702 % of ANNNNAAN 8-mers | 0.0603 % of ANNNNAAN 8-mers
27 | ATTTGAAA | 0.142 % of ANNNNAAN 8-mers | 0.0995 % of ANNNNAAN 8-mers | 0.178 % of ANNNNAAN 8-mers | 0.0933 % of ANNNNAAN 8-mers
28 | AGCCCAAT | 0.0168 % of ANNNNAAN 8-mers | 0.019 % of ANNNNAAN 8-mers | 0.0226 % of ANNNNAAN 8-mers | 0.0231 % of ANNNNAAN 8-mers
29 | ATAGAAAT | 0.0782 % of ANNNNAAN 8-mers | 0.0961 % of ANNNNAAN 8-mers | 0.0878 % of ANNNNAAN 8-mers | 0.0892 % of ANNNNAAN 8-mers
30 | ATGTCAAA | 0.0744 % of ANNNNAAN 8-mers | 0.0673 % of ANNNNAAN 8-mers | 0.0745 % of ANNNNAAN 8-mers | 0.0652 % of ANNNNAAN 8-mers
31 | AATGAAAG | 0.0751 % of ANNNNAAN 8-mers | 0.088 % of ANNNNAAN 8-mers | 0.0901 % of ANNNNAAN 8-mers | 0.0718 % of ANNNNAAN 8-mers
32 | AATCCAAC | 0.0259 % of ANNNNAAN 8-mers | 0.0288 % of ANNNNAAN 8-mers | 0.016 % of ANNNNAAN 8-mers | 0.0223 % of ANNNNAAN 8-mers

— PMC10812921, “Transcriptional Coactivator BOB1 (OBF1, OCA-B) Modulates the Specificity of DNA Recognition by the POU-Domain Factors OCT1 and OCT2 in a Monomeric Configuration”
